HT1080NT lethal = qHTS for induction of synthetic lethality in tumor cells producing 2HG: qHTS for the HT-1080-NT fibrosarcoma cell line; HT-1080-NT fibrosarcoma viability, CellTiter-Glo ATP luminescence, 48 h; Potency, µM (series often up to 46.1 µM), hits mostly cytotoxic; 360,000 compounds, 1.6% hits; AID 686970, 2013;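 further: NT is the 2HG producing partner of a matched IDH1 knockdown line; nearly all actives have a fitted effect of over 55% in size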
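Read-out is CellTiter-Glo luminescence after 10 minutes at room temperature, following 48 hours' compound treatment of HT-1080-NT cells (750 cells/well, RPMI, 5% FBS, 37 degrees C).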
MCF10A rerep = A quantitative high throughput screen for small molecules that induce DNA re-replication in MCF 10a normal breast cells | MCF 10A DNA re-replication, Hoechst nuclear intensity, 48 h | Potency, µM (doses to about 46.1 µM), usual class: activators | 350,000 compounds, 2.9% hits; further: nearly all actives have a fitted effect of over 50% in size
SW480 rereplic = A quantitative high throughput screen for small molecules that induce DNA re-replication in SW480 colon adenocarcinoma cells | SW480 DNA re-replication, Hoechst DNA content imaging, 48 h | Potency, µM (highest dose often 46.1 µM), usual class: activators | 340,000 compounds, 1.8% hits | AID 624297, 2012; further: nearly all actives have a fitted effect of over 55% in size
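Quantitative HTS format with DMSO vehicle controls; 48 hr drug incubation at 37 C, then 40 min Hoechst staining and scanning imager measurement at 405 nm excitation.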
KB-3-1 cytotox = qHTS assay for MDR1-selective chemotherapeutics: Primary screen using the parental adenocarcinoma cell KB-3-1; KB-3-1 viability, CellTiter-Glo ATP luminescence, 72 h; Potency, µM (doses to about 46.1 µM), hits mostly cytotoxic; 400,000 compounds, 1.4% hits; further: nearly all actives have a fitted effect of over 60% in size
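Cytotoxicity in the drug-sensitive parental line KB-3-1 was scored as loss of CellTiter-Glo luminescence following 72 h incubation with compound. Values come from curve fitting of normalized concentration-response data.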
KB-V1 cytotox = qHTS assay for MDR1-selective chemotherapeutics: Primary screen using the drug-selected MDR subline cells KB-V1 | KB-V1 MDR cells viability, CellTiter-Glo, 72 h | Potency, µM (titrated, usually from 46.1 µM), actives largely listed as cytotoxic | 400,000 compounds, 3.4% hits | AID 1347076, 2019; further: nearly all actives have a fitted effect of over 60% in size
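In this primary screen, KB-V1 cells overexpressing P-gp are incubated with library compounds (lowest to highest concentration) for 72 h at 37 degrees C before a luminescent ATP viability read.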
HT1080 IDH1KD tx = qHTS for induction of synthetic lethality in tumor cells producing 2HG: qHTS for the HT-1080-IDH1KD cell line; AID 686971, 2013; 360,000 compounds, 2% hits; HT-1080 IDH1 knockdown viability, ATP luminescence, 48 h; Potency, µM (series often up to 46.1 µM), hits mostly cytotoxic
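HT-1080-IDH1KD cells (IDH1 knocked down), 750/well in RPMI with 5% FBS, treated with compound 48 h at 37 degrees C. Viability by CellTiter-Glo luminescence, normalised to DMSO and no-cell wells; concentration-response curves classed.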
A number is an active result; – = inactive; ? = inconclusive; · = no result shown; ! = not confirmed by another sample; [ ] = another dose, or the depositor's remark. Hits are enriched below; roughly 7.9% of the tested compounds scored in any of these assays. The call rests on the fitted dose curve; in most records, active means well fitted curve in the direction sought with a large enough effect; inconclusive means small, poorly fitted or top-dose-only effect, or another doubt; inactive means no such curve, though single readings can be large; an effect the other way counts as inactive or inconclusive.

SMILES | HT1080NT lethal | MCF10A rerep | SW480 rereplic | KB-3-1 cytotox | KB-V1 cytotox | HT1080 IDH1KD tx
CCCCNC(=O)C1c2ccccc2OCC(=O)N1Cc1cccnc1 (stereo not given) | – | · | · | – | – | –
COc1ccccc1N1CCN(C(=O)C(NS(=O)(=O)c2cccs2)c2ccccc2)CC1 (stereo not given) | – | – | – | – | 4.6µM | –
Cc1ccc(C(c2nnnn2C(C)(C)C)N(Cc2ccco2)Cc2cccs2)cc1 (stereo not given) | – | – | – | 16.4µM | ? | –
O=C(N/N=C/C=C/c1ccccc1)c1n[nH]c2c1CCC2 | 1.8µM | 1.5µM | 2.1µM | 1.3µM | 1µM | 1.3µM
COc1ccc(S(=O)(=O)Nc2cc(C)c(O)c(S(=O)(=O)c3ccccc3)c2)cc1 | – | – | – | – | 16.4µM | –
COc1ccc(CNC(=S)N/N=C/c2ccc(OC)c(OC)c2)cc1 | – | – | – | – | – | ?
Cc1cc2c([nH]c3ccccc32)c(C)n1 | – | ? | – | – | – | –
Cc1cc(Br)cc(/C=N/NC(=O)c2ccc3c(c2)OCO3)c1O | ? | – | ? | ? | – | 16.4µM
CN1CCN(c2ccc(CNC(=O)c3cc4ccccc4o3)cc2)CC1 | – | 23µM | – | – | – | –
COC(=O)c1ccc(/C=N\N2CCN(Cc3ccc(C)cc3)CC2)cc1 | – | – | – | – | 8.2µM | –
COc1ccc(Cn2nnnc2C(c2ccccn2)N2CCN(c3cc(Cl)ccc3C)CC2)cc1 (stereo not given) | – | – | ? | ? | 13µM | –
COC(=O)CCCn1c(C)cc(C(=O)CCl)c1C | 21µM | ? | ? | – | – | ?
O=C(CN(Cc1ccccc1)S(=O)(=O)c1ccc(F)cc1)NCCC1=CCCCC1 | – | – | – | – | ? | –
CN(C)c1ccc(CN2CCC(C(=O)NC(c3ccc(Cl)cc3)c3cnccn3)CC2)cc1 (stereo not given) | – | · | · | – | – | ?
Clc1ccc(-c2nnc3sc(-c4ccc(Br)o4)nn23)c(Cl)c1 | – | 9.2µM | – | – | ? | –
Cc1cc(C)nc(Sc2ccc(C=O)cc2[N+](=O)[O-])n1 | – | – | – | – | – | –
O=C(c1ccccc1)c1ccc2nc(Nc3ccccc3Cl)c3nncn3c2c1 | · | · | · | – | – | ·
COc1ccc(-n2c(SCCC(C)C)nc3sc4c(c3c2=O)CC(C(C)C)OC4)cc1 (stereo not given) | · | · | · | – | – | ·
Cc1ccc(CONC(=O)c2cccc([N+](=O)[O-])c2)cc1 | – | – | – | – | – | –
Clc1cccc(-c2nc(-c3ccccn3)no2)c1 | ? | – | – | ? | – | ?
O=C(Nc1cccc(Oc2ccccc2)c1)C1Cc2c(-c3ccc4c(c3)OCO4)ccnc2O1 (stereo not given) | ? | · | · | – | – | ?
COc1ccc(/C=C/C(=O)c2cc(C(=O)/C=C/c3ccc(OC)cc3)c(O)cc2O)cc1 | – | · | · | · | · | –
Cc1ccc(S(=O)(=O)N(C)c2ccc3c(c2)C(=O)c2ccccc2-3)cc1 | – | · | · | ? | 21µM | –
O=C(NC1CCCc2ccccc21)c1cnn2c1NC(=C1CC1)C=C2C(F)F (stereo not given) | – | · | · | · | · | –
COc1cccc(C2CC(=O)Nc3cc(OC)c(OC)cc32)c1 (stereo not given) | – | – | ? | – | – | –
SMILES | HT1080NT lethal | MCF10A rerep | SW480 rereplic | KB-3-1 cytotox | KB-V1 cytotox | HT1080 IDH1KD tx
COC(=O)c1cc(-c2c(C)oc3cc(O)ccc3c2=O)c(C)o1 | – | – | – | – | – | –
Cc1nn(Cc2c(F)c(F)c(F)c(F)c2F)c(C)c1NC(=O)c1ccc(COc2ccc(Cl)cc2Cl)o1 | ? | ? | ? | ? | 18µM | ?
Cc1ccc2[nH]c(=O)c(CN(Cc3ccccc3)C(=S)NCCCN(C)C)cc2c1 | 18µM | ? | ? | – | – | 16µM
Cc1ccc2nc3c(cc(C(=O)NCCCn4ccnc4)n3C)c(=O)n2c1 | – | 15µM | ? | – | – | ?
CCc1nc(N2CCN(Cc3ccc4c(c3)OCO4)CC2)c2oc3ccccc3c2n1 | ? | 9.2µM | ? | 20µM | 10µM | ?
O=C(c1ccc2c(c1)OCO2)N1CCN(c2cccc(C(F)(F)F)c2)CC1 | 18µM | 12µM | ? | 13µM | 16µM | ?
CC1CCc2c(sc3nc(C(C)(C)C)nc(N4CCN(C(=O)CCl)CC4)c23)C1 (stereo not given) | 12µM | 15µM | 5.2µM | ? | ? | 4.6µM
Cc1cccn2c(=O)c3cc(S(=O)(=O)c4ccc(F)cc4)c(=N)n(Cc4ccco4)c3nc12 | ? | ? | ? | – | – | 23µM
O=Cc1cc(N=Nc2ccccc2Cl)ccc1O | ? | – | – | ? | ? | ?
Cc1ccc(N/C(SCc2ccccc2C)=C(/C#N)C(=O)NCc2ccco2)cc1C | – | ? | – | ? | 12µM | –
Cc1ccc2nc(-c3ccncc3)c(NC3CCCC3)n2c1 | – | ? | ? | – | – | –
CC1(C)Cc2c(c(N3CCOCC3)nc3sc(C(=O)Nc4ccc(Cl)cc4)c(N)c23)CO1 | – | ? | – | 16µM! | ? | –

Source: PubChem
